Drawing on PubChem BioAssay (NCATS), this text covers Potency for eleven compounds.

Inconclusive results are not listed. A number with no mark means an inactive call. Activity calls are given as the source filed them. Calls follow the shape of the dose curve; as a rule, active = well fitted curve in the direction sought with a large enough effect; inconclusive = small, poorly fitted or top-dose-only effect, or another doubt; inactive = no such curve, though single readings can be large; an effect the other way counts as inactive or inconclusive.

The nature of assay [1]: Quantitative High-Throughput drug screen in 47 multiple myeloma cell lines against the NCATS MIPE library collection: KMS12PE_JCRB cell viability assay (AID 1918972). Also: nearly all actives have a fitted effect of over 30% in size. A digest of the protocol: (§1)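 qHTS of the MIPE 4.0 collection: 500 myeloma cells/well, 48 h drug exposure at 37C in 5% CO2, then CellTiter-Glo for 5 min at room temperature before luminescence reading.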
Assay [2] can be described thus: Quantitative High-Throughput drug screen in 47 multiple myeloma cell lines against the NCATS MIPE library collection: KMS20_JCRB cell viability assay (AID 1918973). Also: nearly all actives have a fitted effect of over 45% in size. In a few lines:
(§2)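 Viability readout: CellTiter-Glo luminescence following 5 min room-temperature incubation with reagent. Prior exposure: 48 h, 37C, humidified 5% CO2, 500 cells per well.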

Assay [3] is described as follows: Quantitative High-Throughput drug screen in 47 multiple myeloma cell lines against the NCATS MIPE library collection: KMS26_JCRB cell viability assay (AID 1918975). Also: nearly all actives have a fitted effect of over 45% in size. In a few lines:
as §1

Assay [4] in a line: Quantitative High-Throughput drug screen in 47 multiple myeloma cell lines against the NCATS MIPE library collection: NCIH929_DSMZ cell viability assay (AID 1918978). Also: nearly all actives have a fitted effect of over 35% in size. A digest of the protocol:
(§3)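 Viability after 48 h drug exposure was measured as ATP-dependent luminescence. Cells, 500 per well, sat at 37 °C under 5% CO2; DMSO wells set 100%, media-only wells 0%.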

A short description of assay [5]: Quantitative High-Throughput drug screen in 47 multiple myeloma cell lines against the NCATS MIPE library collection: OCIMY1_PLB cell viability assay (AID 1918979). Also: nearly all actives have a fitted effect of over 35% in size. A digest of the protocol: as §3
Assay [6] can be described thus: Quantitative High-Throughput drug screen in 47 multiple myeloma cell lines against the NCATS MIPE library collection: MM1S_ATCC cell viability assay (AID 1918980). Also: nearly all actives have a fitted effect of over 45% in size. In a few lines: as §3
Assay [7] in a line: Quantitative High-Throughput drug screen in 47 multiple myeloma cell lines against the NCATS MIPE library collection: LP1_DSMZ cell viability assay (AID 1918982). Also: nearly all actives have a fitted effect of over 35% in size. In a few lines:
as §3

Assay [8] is described as follows: Quantitative High-Throughput drug screen in 47 multiple myeloma cell lines against the NCATS MIPE library collection: KMS28PE_JCRB cell viability assay (AID 1918983). Also: nearly all actives have a fitted effect of over 35% in size. A digest of the protocol: as §3
Assay [9] in a line: Quantitative High-Throughput drug screen in 47 multiple myeloma cell lines against the NCATS MIPE library collection: L363_DSMZ cell viability assay (AID 1918984). Also: nearly all actives have a fitted effect of over 40% in size. In a few lines: as §3
Assay [10] is described as follows: Quantitative High-Throughput drug screen in 47 multiple myeloma cell lines against the NCATS MIPE library collection: KMS34_JCRB cell viability assay (AID 1918985). Also: nearly all actives have a fitted effect of over 40% in size. In a few lines:
as §3

Assay [11] can be described thus: Quantitative High-Throughput drug screen in 47 multiple myeloma cell lines against the NCATS MIPE library collection: OCIMY5_PLB cell viability assay (AID 1918988). Also: nearly all actives have a fitted effect of over 65% in size. A digest of the protocol:
as §3

The nature of assay [12]: Quantitative High-Throughput drug screen in 47 multiple myeloma cell lines against the NCATS MIPE library collection: OPM1_PLB cell viability assay (AID 1918989). Also: nearly all actives have a fitted effect of over 40% in size. In a few lines: as §3
Assay [13] can be described thus: Quantitative High-Throughput drug screen in 47 multiple myeloma cell lines against the NCATS MIPE library collection: XG6_PLB cell viability assay (AID 1919865). Also: nearly all actives have a fitted effect of over 40% in size. In a few lines: as §3
A short description of assay [14]: Quantitative High-Throughput drug screen in 47 multiple myeloma cell lines against the NCATS MIPE library collection: MMM1_PLB cell viability assay (AID 1918976). Also: nearly all actives have a fitted effect of over 35% in size. In a few lines:
as §3

Assay [15] can be described thus: Quantitative High-Throughput drug screen in 47 multiple myeloma cell lines against the NCATS MIPE library collection: MOLP8_DSMZ cell viability assay (AID 1918977). Also: nearly all actives have a fitted effect of over 45% in size. In a few lines:
as §3

A short description of assay [16]: Quantitative High-Throughput drug screen in 47 multiple myeloma cell lines against the NCATS MIPE library collection: MM1R_ATCC cell viability assay (AID 1918981). Also: nearly all actives have a fitted effect of over 35% in size. In a few lines: as §3
The nature of assay [17]: Quantitative High-Throughput drug screen in 47 multiple myeloma cell lines against the NCATS MIPE library collection: OCIMY7_PLB cell viability assay (AID 1918987). Also: nearly all actives have a fitted effect of over 65% in size. In a few lines:
as §3

Assay [18] is described as follows: Quantitative High-Throughput drug screen in 47 multiple myeloma cell lines against the NCATS MIPE library collection: U266_ATCC cell viability assay (AID 1919864). Also: nearly all actives have a fitted effect of over 35% in size. A digest of the protocol:
as §3

The nature of assay [19]: Quantitative High-Throughput drug screen in 47 multiple myeloma cell lines against the NCATS MIPE library collection: KMS21BM_JCRB cell viability assay (AID 1918974). The following applies: ATP luminescence, 48 h; viability: at 45.8 µM (top of the series). A digest of the protocol:
as §2

Assay [20] is described as follows: Quantitative High-Throughput drug screen in 47 multiple myeloma cell lines against the NCATS MIPE library collection: SKMM1_PLB cell viability assay (AID 1919863). Also: nearly all actives have a fitted effect of over 35% in size. The conditions noted are these: SKMM1 myeloma viability, CellTiter-Glo ATP, 48 h; viability: stronger effect = lower value. A digest of the protocol: as §3
For orientation: In ATP-based viability assays light output follows the ATP content of the culture.
Potency is read from the fitted curve at half-maximal effect.

With `CSCC[C@@H](NC(=O)[C@@H](Cc1ccccc1)NC(=O)CNC(=O)CNC(=O)[C@@H](N)Cc1ccc(O)cc1)C(=O)O`, the Potency result in [1], in assay [2], in assay [3], in assay [4], in [5] and in assay [6] was “inactive” in each case. Also, the Potency result in [7], in [8], in [9], in assay [10], in assay [11] and in [12] was “inactive” throughout. Further, in [13], the Potency entry is “inactive”.

For the compound `COc1cc([C@@H]2c3cc4c(cc3[C@@H](O)C3COC(=O)C32)OCO4)cc(OC)c1O` (stereo not given in full), the Potency in assay [1] was 37.2 nM (active); in assay [3] it was 105 nM (active); in [14], 93.5 nM (active); in [15], 418 nM (active); in assay [5] it was 41.8 nM (active); in [6], 187 nM (active). The Potency in [16] is 83.3 nM (active); in assay [8], 41.8 nM (active); in [9] it was 13.2 nM (active); in assay [10] it was 18.7 nM (active); in assay [17], 52.6 nM (active); in assay [11] it was 10.5 nM (active). The Potency in [13] was 14.8 nM (active).

Turning to `COc1ccc2c(c[n+](C)c3c4cc5c(cc4ccc23)OCO5)c1OC`, the Potency in [1] is 4690 nM (active); in [3], 3720 nM (active); in [14], 6620 nM (active); in assay [15] it was 3320 nM (active); in [4] it was 7430 nM (active); in assay [5], 7430 nM (active). For the same compound, the Potency was 4690 nM (active) in [6]; 2350 nM (active) in assay [16]; 14800 nM (active) in [7]; 4690 nM (active) in assay [8]; 4180 nM (active) in [9]; 4180 nM (active) in assay [10]. Further, the Potency is 2960 nM (active) in [17]; 2090 nM (active) in assay [11]; 9350 nM (active) in assay [12]; 5900 nM (active) in assay [18]; 5260 nM (active) in [13].

`CCNC(=O)CC1N=C(c2ccc(Cl)cc2)c2cc(OC)ccc2-n2c(C)nnc21` (stereo not given): the Potency in assay [1] was 13200 nM (active); in [19], 5900 nM (active); in assay [3] it was 5900 nM (active); in [14], 16600 nM (active); in assay [4], 10500 nM (active); in assay [5], 18700 nM (active). The Potency in [6] was 11800 nM (active); in assay [16], 14800 nM (active); in assay [8], 20900 nM (active); in assay [17] it was 18700 nM (active); in assay [11], 6620 nM (active); in assay [18], 18700 nM (active). The Potency in [13] was 4690 nM (active).

Take `C[C@@H]1CC[C@@]2(OC1)O[C@H]1C[C@H]3[C@@H]4CC=C5C[C@@H](O[C@@H]6O[C@H](CO)[C@@H](O[C@@H]7O[C@@H](C)[C@H](O)[C@@H](O)[C@@H]7O)[C@H](O)[C@@H]6O[C@@H]6O[C@@H](C)[C@H](O)[C@@H](O)[C@@H]6O)CC[C@]5(C)[C@@H]4CC[C@]3(C)[C@@H]1[C@H]2C`: the Potency is 1320 nM (active) in assay [1]; 1480 nM (active) in assay [19]; 2350 nM (active) in assay [3]; 2350 nM (active) in assay [14]; 1870 nM (active) in assay [15]; 1660 nM (active) in assay [5]. In addition, the Potency in assay [16] is 2090 nM (active); in assay [7], 2960 nM (active); in [8] it was 2960 nM (active); in [9], 1870 nM (active); in [10] it was 1870 nM (active); in [17] it was 3320 nM (active). Further, the Potency in [11] is 1660 nM (active); in [12] it was 2960 nM (active); in assay [20], 2350 nM (active); in assay [13], 3720 nM (active).

For the compound `CC(C)N[C@@H]1CCn2c(=O)[nH]c3cccc(c32)[C@@H]1O`, the Potency in assay [1] was 6620 nM (active); in assay [19] it was 833 nM (active); in assay [3] it was 26400 nM (active); in assay [14] it was 18700 nM (active); in assay [6], 372 nM (active); in [16] it was 6620 nM (active). Also, the Potency was 20900 nM (active) in assay [8]; 3320 nM (active) in [9]; 10500 nM (active) in assay [10]; 118 nM (active) in assay [11]; 1660 nM (active) in assay [18]; 2350 nM (active) in assay [13].

As for `C[C@H]([C@H](O)CCC(C)(C)O)[C@H]1CC[C@@]2(O)C3=CC(=O)[C@@H]4C[C@@H](O)[C@@H](O)C[C@]4(C)[C@@H]3CC[C@]12C`, the Potency result in [1], in [3], in [4], in assay [5], in [6] and in assay [16] was “inactive” in each case. For the same compound, the Potency result in assay [7], in assay [9], in [17], in assay [18] and in [13] was “inactive” in each case. In addition, in [14], the Potency is 14800 nM (active).

Turning to `CN(C)[C@@H]1C(=O)C(C(N)=O)=C(O)[C@@]2(O)C(=O)C3=C(O)c4c(O)cccc4[C@@](C)(O)[C@H]3[C@H](O)[C@@H]12`, the Potency entry in [1], in assay [3], in [5], in assay [16], in [7] and in [12] was “inactive” throughout. In addition, the Potency in assay [14] is 10500 nM (active); in assay [15], 11800 nM (active); in assay [6], 5900 nM (active); in assay [10] it was 3720 nM (active); in [18] it was 18700 nM (active); in assay [13], 5900 nM (active).

As for `C[C@@H]1CC[C@H]2[C@@H](C)C(=O)O[C@@H]3O[C@@]4(C)CC[C@H]1[C@]32OO4`, the Potency result in assay [1], in assay [19], in [5], in assay [16], in [7] and in assay [8] was “inactive” in each case. The Potency result in assay [9] and in assay [18] was “inactive” each time. In addition, the Potency in assay [3] was 11800 nM (active); in assay [15], 187 nM (active); in assay [6], 296 nM (active); in assay [10], 2960 nM (active); in assay [17], 1870 nM (active).

For the compound `Cc1[nH]nc2ccc(-c3cncc(OC[C@@H](N)Cc4c[nH]c5ccccc45)c3)cc12`, the Potency result in assay [1] and in assay [9] was “inactive” each time. Further, the Potency is 1180 nM (active) in [2]; 1180 nM (active) in assay [3]; 1180 nM (active) in [14]; 264 nM (active) in [15]; 1050 nM (active) in assay [4]; 1870 nM (active) in assay [5]. In addition, the Potency was 833 nM (active) in assay [6]; 1480 nM (active) in assay [16]; 1660 nM (active) in assay [7]; 833 nM (active) in [8]; 1320 nM (active) in assay [10]; 26.4 nM (active) in assay [17]. Besides, the Potency in assay [11] is 833 nM (active); in [12] it was 1180 nM (active); in assay [18] it was 83.3 nM (active); in assay [13], 418 nM (active).

Turning to `CC[C@@]1(O)C(=O)OCc2c1cc1n(c2=O)Cc2cc3ccccc3nc2-1`, the Potency in assay [1] is 132 nM (active); in [3] it was 2350 nM (active); in assay [14], 935 nM (active); in assay [15], 132 nM (active); in [4], 105 nM (active); in [5], 418 nM (active). Besides, the Potency in assay [6] is 23.5 nM (active); in assay [16] it was 26.4 nM (active); in assay [7], 590 nM (active); in assay [8], 166 nM (active); in assay [9], 296 nM (active); in assay [10], 209 nM (active). For the same compound, the Potency was 1 nM (active) in [17], 166 nM (active) in assay [11], 332 nM (active) in assay [18] and 14.8 nM (active) in assay [13].
